The panel holds about 79,000 compounds, 15% with a hit somewhere; the sample as a whole holds those more often. Calls of active or inactive are those of the source. Rule as the data show it: active = growth inhibition above about 70%; inactive = the rest.
Assays:
[1] = NCI Yeast Anticancer Drug Screen. Data for the rad52 strain (AID 147);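 also: 0% = growth of vehicle-treated control cultures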; conditions: S. cerevisiae rad52 mutant growth inhibition, hits give high values
How it was run: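 Here a repair-compromised yeast strain receives each compound; its growth is then quantified and normalised to vehicle-only controls.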

[2] = NCI Yeast Anticancer Drug Screen. Data for the wt1 strain (AID 149);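 also: 0% = growth of vehicle-treated wt1 cultures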; conditions: S. cerevisiae wt1 strain (SPY 50644) growth inhibition, hits give high values
How it was run: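 Growth inhibition read against vehicle controls after compound exposure of the wt1 yeast strain.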

[3] = NCI Yeast Anticancer Drug Screen. Data for the rad50EPP+ strain (AID 151);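 also: 0% = growth of vehicle-treated control cultures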; conditions: S. cerevisiae rad50 mutant strain, hits give high values
How it was run: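 Read-out is yeast growth inhibition relative to vehicle; cells used were the rad50EPP+ strain.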

[4] = NCI Yeast Anticancer Drug Screen. Data for the mgt1 strain (AID 153); conditions: S. cerevisiae mgt1 mutant growth inhibition, hits give high values
How it was run: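 Measured: inhibition of mgt1 yeast growth by compound, normalized to vehicle-treated cultures.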

[5] = NCI Yeast Anticancer Drug Screen. Data for the rad50 strain (AID 155);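 also: 0% = growth of vehicle-only cultures of the same strain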; conditions: S. cerevisiae rad50 strain growth inhibition, hits give high values
How it was run: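 Readout: growth inhibition relative to vehicle-treated cultures. Compound exposure was carried out in a genetically defined yeast strain deficient in DNA damage repair.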

[6] = NCI Yeast Anticancer Drug Screen. Data for the mec2-1 strain (AID 157); conditions: S. cerevisiae mec2-1 strain, hits give high values
How it was run: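 Using mec2-1 yeast: add compound, measure growth, express inhibition versus vehicle-treated cultures.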

[7] = NCI Yeast Anticancer Drug Screen. Data for the rad14 strain (AID 159);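 also: 0% = growth of vehicle-treated control cultures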; conditions: S. cerevisiae rad14 strain growth inhibition, hits give high values
How it was run: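 Growth inhibition vs vehicle controls; genetically altered yeast strain (DNA damage repair defect) treated with test compounds.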

[8] = NCI Yeast Anticancer Drug Screen. Data for the sgs1 mgt1 strain (AID 161);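 also: 0% = growth of cultures given vehicle only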; conditions: S. cerevisiae sgs1 mgt1 strain, hits give high values
How it was run: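 Yeast cells carrying a defined DNA-repair defect were exposed to test compounds. Growth inhibition was measured relative to vehicle-treated controls.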

[9] = NCI Yeast Anticancer Drug Screen. Data for the CLN2oe strain (AID 163);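 also: 0% = growth of vehicle-only control cultures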; conditions: S. cerevisiae CLN2oe strain, hits give high values
How it was run: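 Whole-cell yeast growth assay. A strain engineered for altered cell-cycle control received compound, and inhibition relative to vehicle-treated cultures was recorded.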

[10] = NCI Yeast Anticancer Drug Screen. Data for the cln2 rad14 strain (AID 165);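 also: 0% = growth equal to vehicle treated cultures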; conditions: S. cerevisiae cln2 rad14 strain, hits give high values
How it was run: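 Yeast strain cln2 rad14, bearing defects in cell cycle control and DNA repair, serves as the test system; values reflect growth inhibition compared with vehicle.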

[11] = NCI Yeast Anticancer Drug Screen. Data for the bub3 strain (AID 167); conditions: S. cerevisiae bub3 mutant strain, hits give high values
How it was run: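 Readout: yeast growth inhibition, expressed relative to vehicle-only wells. The test organism is a mutant strain from a panel with lesions in DNA repair or checkpoint genes.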

[12] = NCI Yeast Anticancer Drug Screen. Data for the wt2 strain (AID 169);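 also: 0% = growth of vehicle-treated yeast cultures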; conditions: S. cerevisiae wt2 strain growth inhibition, hits give high values
How it was run: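 Treated yeast vs. vehicle-treated yeast: growth inhibition determined.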

[13] = NCI Yeast Anticancer Drug Screen. Data for the mlh1 strain (AID 171);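 also: 0% = growth of vehicle-treated control cultures of the same strain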; conditions: S. cerevisiae mlh1 strain growth inhibition, hits give high values
How it was run: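 A yeast strain with a defined genetic lesion serves as the test organism. Cultures receive compound or vehicle, and growth is measured.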

[14] = NCI Yeast Anticancer Drug Screen. Data for the sgs1 strain (AID 173);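 also: 0% = growth of vehicle-only control cultures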; conditions: S. cerevisiae sgs1 mutant, hits give high values
How it was run: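 A genetically defined yeast mutant is incubated with the test compound, and its growth is compared to that of the same strain given vehicle.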

[15] = NCI Yeast Anticancer Drug Screen. Data for the mlh1 rad18 strain (AID 175); conditions: S. cerevisiae mlh1 rad18 strain growth inhibition, hits give high values
How it was run: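 Steps: expose repair-defective yeast to compound; measure growth; express inhibition against vehicle-treated controls.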

[16] = NCI Yeast Anticancer Drug Screen. Data for the rad18 strain (AID 177); conditions: S. cerevisiae rad18 mutant growth inhibition, hits give high values
How it was run: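 Measured value is growth inhibition of a yeast strain bearing a DNA repair alteration, referenced to vehicle-treated cells.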

[17] = at 5.0 µM (retest, dose inferred, filed as 0.5)
[18] = at 50.0 µM (retest, dose inferred, filed as 5.0)

Measured: growth inhibition

C=C(C(=C)n1nnc(C(=O)OC)c1C(=O)OC)n1nnc(C(=O)OC)c1C(=O)OC
inactive: [1]; at 1.2 µM 0% | [1]; at 3.7 µM 2% | [1]; at 11.0 µM 3% | [1]; at 33.0 µM 0% | [1]; at 100.0 µM 0% | [2]; at 1.2 µM -1% | [2]; at 3.7 µM 0% | [2]; at 11.0 µM 1% | [2]; at 33.0 µM 0% | [2]; at 100.0 µM 1% | [3]; at 1.2 µM 0% | [3]; at 3.7 µM -1% | [3]; at 11.0 µM -1% | [3]; at 33.0 µM -2% | [3]; at 100.0 µM 0% | [4]; at 1.2 µM 0% | [4]; at 3.7 µM 5% | [4]; at 11.0 µM 0% | [4]; at 33.0 µM -1% | [4]; at 100.0 µM -3% | [5]; at 1.2 µM 0% | [5]; at 3.7 µM 1% | [5]; [17] 3% | [5]; at 11.0 µM 0% | [5]; at 33.0 µM 0% | [5]; [18] 2% | [5]; at 50.0 µM 27.1% | [5]; at 100.0 µM -2% | [6]; at 1.2 µM -5% | [6]; at 3.7 µM -5% | [6]; [17] -1% | [6]; at 11.0 µM -3% | [6]; at 33.0 µM -2% | [6]; [18] -1% | [6]; at 50.0 µM 51.9% | [6]; at 100.0 µM -5% | [7]; at 1.2 µM 1% | [7]; at 3.7 µM 3% | [7]; at 11.0 µM 3% | [7]; at 33.0 µM 3% | [7]; at 100.0 µM 1% | [8]; [17] 10% | [8]; [18] -3% | [8]; at 50.0 µM 51% | [9]; at 1.2 µM -2% | [9]; at 3.7 µM -1% | [9]; at 11.0 µM -4% | [9]; at 33.0 µM 0% | [9]; at 100.0 µM -4% | [10]; [17] -3% | [10]; [18] -2% | [10]; at 50.0 µM 53.2% | [11]; at 1.2 µM -1% | [11]; at 3.7 µM -3% | [11]; [17] 2% | [11]; at 11.0 µM -3% | [11]; at 33.0 µM -5% | [11]; [18] 2% | [11]; at 50.0 µM 66.4% | [11]; at 100.0 µM -4% | [12]; at 1.2 µM -1% | [12]; at 3.7 µM -1% | [12]; at 11.0 µM 1% | [12]; at 33.0 µM -1% | [12]; at 100.0 µM 0% | [13]; at 1.2 µM -1% | [13]; at 3.7 µM -2% | [13]; at 11.0 µM 0% | [13]; at 33.0 µM 0% | [13]; at 100.0 µM 0% | [14]; at 1.2 µM 0% | [14]; at 3.7 µM -1% | [14]; at 11.0 µM -2% | [14]; at 33.0 µM 0% | [14]; at 100.0 µM 0% | [15]; [17] -2% | [15]; [18] 48% | [15]; at 50.0 µM 59.5% | [16]; at 1.2 µM 0% | [16]; at 3.7 µM 0% | [16]; at 11.0 µM 1% | [16]; at 33.0 µM 0% | [16]; at 100.0 µM -1%

CCN(CC)CCN(C)CCc1ccc(Br)cc1
active: [1]; at 100.0 µM 91% | [2]; at 100.0 µM 83% | [4]; at 33.0 µM 84% | [4]; at 100.0 µM 96% | [5]; at 100.0 µM 85% | [6]; at 100.0 µM 78% | [7]; at 33.0 µM 87% | [7]; at 100.0 µM 97% | [9]; at 100.0 µM 89% | [11]; at 100.0 µM 84%
inactive: [1]; at 1.2 µM 12% | [1]; at 3.7 µM 19% | [1]; at 11.0 µM 37% | [1]; at 33.0 µM 48% | [2]; at 1.2 µM 5% | [2]; at 3.7 µM 11% | [2]; at 11.0 µM 19% | [2]; at 33.0 µM 32% | [3]; at 1.2 µM -3% | [3]; at 3.7 µM -3% | [3]; at 11.0 µM -2% | [3]; at 33.0 µM -2% | [3]; at 100.0 µM -3% | [4]; at 1.2 µM 5% | [4]; at 3.7 µM 10% | [4]; at 11.0 µM 40% | [5]; at 1.2 µM 7% | [5]; at 3.7 µM 10% | [5]; [17] -6% | [5]; at 11.0 µM 20% | [5]; at 33.0 µM 50% | [5]; [18] 11% | [5]; at 50.0 µM 31.8% | [6]; at 1.2 µM 10% | [6]; at 3.7 µM 17% | [6]; [17] 8% | [6]; at 11.0 µM 26% | [6]; at 33.0 µM 43% | [6]; [18] 26% | [6]; at 50.0 µM 33.6% | [7]; at 1.2 µM 15% | [7]; at 3.7 µM 36% | [7]; at 11.0 µM 57% | [8]; [17] 5% | [8]; [18] 41% | [8]; at 50.0 µM 68.4% | [9]; at 1.2 µM 11% | [9]; at 3.7 µM 15% | [9]; at 11.0 µM 35% | [9]; at 33.0 µM 64% | [10]; [17] 10% | [10]; [18] 52% | [10]; at 50.0 µM 53.4% | [11]; at 1.2 µM 10% | [11]; at 3.7 µM 16% | [11]; [17] 13% | [11]; at 11.0 µM 35% | [11]; at 33.0 µM 67% | [11]; [18] 21% | [11]; at 50.0 µM 53.5%

— PubChem BioAssay (NCI)
